Results on 63 compounds are retold here after PubChem BioAssay AID686978 (National Center for Advancing Translational Sciences (NCATS), 2013).

The whole screen tested about 420,000 compounds, of which about 64,000 (15%) were called active. Inconclusive results (about 27%) are left out. The call rests on the fitted dose curve; in most records, active means well fitted inhibition curve with a large enough effect; inconclusive means small, poorly fitted or top-dose-only effect; inactive means flat fitted curve, though single readings scatter. Only a sample is shown. Where a call stands in place of a potency, no number is given.
Potency means the concentration at half of the fitted maximal effect.

The nature of the assay: qHTS for Inhibitors of human tyrosyl-DNA phosphodiesterase 1 (TDP1): qHTS in cells in absence of CPT. Further: nearly all actives have a fitted effect of over 55% in size. As to conditions: DT40 Tdp1-/- hTDP1 cells, no CPT, ATP luminescence, 48 h; activity change, negative = growth inhibition: at 46.2 µM (top of the series). The procedure, abridged:
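Growth of hTDP1-complemented DT40 Tdp1-knockout cells is measured by ATP luminescence after at least 48 hr compound exposure at 37 °C, with DMSO substituting for the 20 nM CPT used in the parallel screen.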
`C/C(CC(=O)Nc1ccc(N(C)C)cc1)=N\NC(=O)c1ccccc1F`: the Potency entry is “inactive”.

As for `COc1ccc(NC(=O)c2cc(-c3cc(OC)c(OC)c(OC)c3)nc3ccccc23)c(OC)c1`, the Potency is 8.2 µM (active).

`O=C1OCCC1=COCCCCOC=C1CCOC1=O`: the Potency result is “inactive”.

`CC(=O)c1ccc(S(=O)(=O)NCc2nnnn2-c2ccccc2)cc1`: the Potency entry was “inactive”.

As to `O=C(NCCc1ccccn1)c1ccc(COc2ccccc2)o1`, the Potency result is “inactive”.

On to `NC(=O)c1ccccc1N(Cc1ccccc1)S(=O)(=O)c1ccccc1`, for which the Potency entry is “inactive”.

As for `CCOC(=O)c1c(-c2ccc(C)cc2)csc1/N=C(\C)C1=C(O)c2ccccc2C1=O`, the Potency was 18.4 µM (active).

As for `Cn1c(=O)c2c(nc(N3CCOCC3)n2CCNC2=NCCC2)n(C)c1=O`, the Potency result was “inactive”.

Consider `O=[N+]([O-])c1ccccc1SNc1ccccn1`, for which the Potency is 16.4 µM (active).

For the compound `CCOc1ncccc1C(=O)N(C)CC(=O)Nc1ccc(F)cc1`, the Potency entry is “inactive”.

`CCCC(=O)Nc1cc2nn(-c3ccccc3)nc2cc1C`: the Potency entry was “inactive”.

Turning to `O=S(=O)(c1ccc(F)cc1)N1CCN(C(=S)NC2CCCC2)CC1`, the Potency entry is “inactive”.

Consider `COC(=O)c1c(NC(=O)c2ccc(Cl)c(Cl)c2)sc2c1CCCC2`, for which the Potency result is “inactive”.

As for `C[C@H]1CN([C@@H](C)CO)C(=O)CCCn2cc(nn2)CO[C@@H]1CN(C)S(=O)(=O)c1ccc(-n2cccn2)cc1`, the Potency result was “inactive”.

For `COc1cc(C2CC(=O)N3CN(Cc4ccccc4)CSC3=C2C#N)ccc1OCc1ccccc1` (stereo not drawn), the Potency entry was “inactive”.

As for `COCCn1c(C)cc(C(=O)CSc2nnc(C3CC3)n2C2CC2)c1C`, the Potency result is “inactive”.

`CC(C)(C)C(=O)COC(=O)c1cc(S(=O)(=O)N2CCCCC2)ccc1N1CCOCC1`: the Potency entry was “inactive”.

As for `CCN(CC)CC(=O)c1c[nH]c2ccc(OC)cc12`, the Potency result was “inactive”.

With `O=c1[nH]c(CN2CCOCC2)nc2scc(-c3ccccc3)c12`, the Potency result was “inactive”.

On to `O=C(CCl)N(Cc1cccc([N+](=O)[O-])c1)c1cccc(Cl)c1`, for which the Potency is 4.11 µM (active).

As for `CSc1ccccc1NC(=O)CCS(=O)(=O)c1nc(-c2cccs2)cc(C(F)(F)F)n1`, the Potency is 11.6 µM (active).

`Cn1cc(CNC(=O)c2ccc(OC3CCN(Cc4ccccn4)CC3)cc2)cn1`: the Potency entry was “inactive”.

With `Cc1ccc2c(cnn2C(=O)CCC(=O)NC2CCCC2)c1`, the Potency entry was “inactive”.

In the case of `CCOc1ccc(NC(=O)c2ccc(NC(=O)CN3C(=O)C(=O)N(CC(C)C)C3=O)cc2)cc1`, the Potency result was “inactive”.

With `Cc1c(C(=O)O)nnn1-c1nonc1N`, the Potency result was “inactive”.

Consider `O=C(CC1SCCNC1=O)Nc1ccc(Cl)cc1` (stereo not drawn), for which the Potency result was “inactive”.

In the case of `O=c1c(NCc2cccs2)nccn1-c1ccccc1`, the Potency result was “inactive”.

Turning to `Cn1c(=O)c2cn(-c3cccc4ccccc34)cc2n(C)c1=O`, the Potency is 25.9 µM (active).

Regarding `COc1nc(-c2ccc(Cl)cc2)ccc1-c1noc(-c2cccs2)n1`, the Potency result was “inactive”.

`O=C1CCCN1CCCNc1ncnc2c1[nH]c1ccccc12`: the Potency result was “inactive”.

On to `COc1ccc(Cl)cc1NS(=O)(=O)c1cccc(C(=O)NCC2CCCO2)c1` (stereo not drawn), for which the Potency result was “inactive”.

`Cc1ccccc1CSc1nnc(-c2ccccn2)n1N`: the Potency result was “inactive”.

As for `O=C(NCCCN1CCOCC1)c1ccccc1NS(=O)(=O)c1ccc(F)cc1`, the Potency result was “inactive”.

As for `CCOC(=O)C(C(=O)OCC)C(C#N)c1ccccc1` (stereo not drawn), the Potency entry was “inactive”.

With `Nc1ccc2nn(-c3ccc(Cl)cc3)nc2c1`, the Potency was 9.2 µM (active).

In the case of `COc1cccc(NC(=O)CN(C)CC(=O)c2c(N)n(Cc3ccccc3)c(=O)n(C)c2=O)c1`, the Potency result was “inactive”.

As to `COc1ccc(C(=O)Nc2cccc(S(C)(=O)=O)c2)cc1`, the Potency was 23.1 µM (active).

With `C=C(C)C(=O)O[C@H]1C/C(C)=C\C(=O)/C=C(\C)[C@H](O)[C@@H]2OC(=O)C(=C)[C@@H]21`, the Potency is 1.16 µM (active).

On to `COc1ccc2[nH]cc(CCNc3cc(-c4ccccc4CN(C)C)ncn3)c2c1`, for which the Potency entry is “inactive”.

Consider `CSC1=NCCN1C(=O)c1ccc(S(=O)(=O)N2CCOCC2)cc1`, for which the Potency result is “inactive”.

Take `C=CCn1c(SCc2c(C)noc2C)nc2sc3c(c2c1=O)CCC(C)C3` (stereo not drawn): the Potency is 16.4 µM (active).

Consider `Cc1ccc([C@H]2N[C@]3(CCCN(CC4CCCCC4)C3=O)[C@H]3C(=O)N(Cc4ccccc4)C(=O)[C@@H]23)cc1`, for which the Potency was 23.1 µM (active).

Take `CC(=O)N1CCc2c(sc(NC(=O)CCS(=O)(=O)c3ccc(C)cc3)c2C(N)=O)C1`: the Potency result is “inactive”.

Regarding `CC(C)CC1(C(=O)NCc2ccccn2)C=CCN1C(=O)c1ccccc1` (stereo not drawn), the Potency entry is “inactive”.

Take `CC1CC(C)CN(C/C=C/c2ccccc2[N+](=O)[O-])C1` (stereo not drawn): the Potency result is “inactive”.

As to `CSc1nc2ccc(NC(=O)c3c(F)cccc3F)cc2s1`, the Potency result is “inactive”.

As for `COC(=O)[C@H](C)NC(=O)Nc1ccc(OC(F)(F)F)cc1`, the Potency result is “inactive”.

`CC1CCN(C(=O)COC(=O)c2cc(S(=O)(=O)N3CCOCC3)ccc2Cl)CC1`: the Potency result was “inactive”.

`O=C1CCN(CCCc2ccccc2)CCN1CCO`: the Potency entry was “inactive”.

Consider `Cc1ccc(OCc2cc(C(=O)N(C)CCn3ccnc3C)no2)cc1C`, for which the Potency entry was “inactive”.

In the case of `CCc1[nH]nc(C(=O)N2CCCC(CO)(Cc3ccc(F)cc3F)C2)c1C` (stereo not drawn), the Potency result is “inactive”.

In the case of `CCOC(=O)C1(CC2CCCCO2)CCN(Cc2nc(-c3cccs3)oc2C)CC1` (stereo not drawn), the Potency is 16.4 µM (active).

As to `COc1ccc(C(=O)N2CCC3(CCCN(C(c4ccccc4)c4ccccc4)C3)CC2)cc1`, the Potency result was “inactive”.

Consider `COc1cc(OC)c(C(=O)NNC(=O)c2ccc(NS(=O)(=O)c3cccs3)cc2)cc1OC`, for which the Potency entry was “inactive”.

As for `CCN(c1ncnc2c1cnn2-c1ccc(C)cc1)C1CCCCC1`, the Potency result is “inactive”.

As for `CCOC(=O)c1c(NC(=O)/C=C/c2ccco2)sc(C)c1C`, the Potency result was “inactive”.

For `Cc1cc(C)n(-c2ccc(NC(=O)C3CCCCN3C(=O)c3cccs3)cc2)n1` (stereo not drawn), the Potency entry is “inactive”.

For the compound `COc1cc(C(=S)N2CCOCC2)ccc1O`, the Potency entry is “inactive”.

In the case of `OCCC1CN(Cc2ccc3nsnc3c2)CCN1C1CCCC1` (stereo not drawn), the Potency entry was “inactive”.

As to `COc1cccc(NC(=O)COC(=O)/C=C/c2ccco2)c1`, the Potency result was “inactive”.

For the compound `O=C(Nc1ccc2nc(SCC(=O)N3CCCc4ccccc43)sc2c1)c1ccc(Cl)cc1`, the Potency was 5.8 µM (active).

Consider `COc1ccc(OC)c(NC(=O)CCN2CCC(C)CC2)c1`, for which the Potency result was “inactive”.

Turning to `Cn1nnnc1SCC(=O)Nc1cccc(S(=O)(=O)N2CCCCC2)c1`, the Potency entry is “inactive”.
